PubChem BioAssay AID1159580 (chemical genetic matrix, 2015)
Values joined by “and” are separate entries in the source; they are usually repeats but may differ in a detail not shown here. Identical values can stand only once. In all, about 5,500 compounds went through this assay and about 2,000 (36%) were called active. Inconclusive results (about 18%) are left out. No stated cut-off is given here; in the data, active means normalized growth mostly below about 0.91 (no sharp cut-off); inconclusive means no clear call, values can overlap the other calls; inactive means mostly above about 0.92. Some of the results follow.

Test: chemical genetic growth profiling, strain panel (AID 1159580);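 further: tested at 20 µM; growth read once vehicle control cultures reached saturation at 30 °C; 1 = growth at the plate median or of vehicle wells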
Conditions: S. cerevisiae deletion strains, growth OD

Measured: normalized growth

N[C@@H](Cc1ccc(N(CCCl)CCCl)cc1)C(=O)O
inactive: locus YAL013W, strain DEP1, stronger effect = lower value 0.988 | locus YAL021C, strain ccr4, stronger effect = lower value 0.985 | locus YAL026C, strain drs2, stronger effect = lower value 0.997 | locus YAL030W, strain snc1, stronger effect = lower value 0.991 | locus YBL061C, strain skt5, stronger effect = lower value 0.987 | locus YBR009C, strain hhf1, stronger effect = lower value 0.985 | locus YBR021W, strain FUR4, stronger effect = lower value 1.05 | locus YBR023C, strain chs3, stronger effect = lower value 0.978 | locus YBR171W, strain sec66, stronger effect = lower value 0.98 | locus YBR229C, strain ROT2, stronger effect = lower value 0.947 | locus YBR231C, strain swc5, stronger effect = lower value 0.994 | locus YBR279W, strain paf1, stronger effect = lower value 0.988 | locus YCL011C, strain gbp2, stronger effect = lower value 0.971 | locus YCL016C, strain dcc1, stronger effect = lower value 0.968 | locus YCL029C, strain bik1, stronger effect = lower value 0.972 | locus YCL061C, strain MRC1, stronger effect = lower value 0.972 | locus YCL069W, strain vba3, stronger effect = lower value 0.984 | locus YCR088W, strain abp1, stronger effect = lower value 0.986 | locus YDL005C, strain med2, stronger effect = lower value 0.995 | locus YDL035C, strain GPR1, stronger effect = lower value 0.986 | locus YDL040C, strain nat1, stronger effect = lower value 0.985 | locus YDL074C, strain BRE1, stronger effect = lower value 0.977 | locus YDL101C, strain DUN1, stronger effect = lower value 0.972 | locus YDL134C, strain PPH21, stronger effect = lower value 0.987 | locus YDL192W, strain arf1, stronger effect = lower value 0.973 | locus YDR001C, strain nth1, stronger effect = lower value 0.978 | locus YDR069C, strain doa4, stronger effect = lower value 0.996 | locus YDR101C, strain arx1, stronger effect = lower value 0.983 | locus YDR137W, strain rgp1, stronger effect = lower value 0.964 | locus YDR150W, strain NUM1, stronger effect = lower value 0.974 | locus YDR159W, strain sac3, stronger effect = lower value 1.01 | locus YDR162C, strain NBP2, stronger effect = lower value 0.974 | locus YDR195W, strain ref2 0.975 | locus YDR297W, strain sur2, stronger effect = lower value 0.998 | locus YDR318W, strain mcm21, stronger effect = lower value 0.984 | locus YDR334W, strain swr1, stronger effect = lower value 0.966 | locus YDR335W, strain msn5, stronger effect = lower value 0.995 | locus YDR388W, stronger effect = lower value 0.984 | locus YDR392W, strain spt3, stronger effect = lower value 0.879 | locus YDR502C, strain sam2, stronger effect = lower value 0.971 | locus YEL003W, strain gim4, stronger effect = lower value 0.996 | locus YEL037C, strain rad23, stronger effect = lower value 0.973 | locus YEL061C, strain CIN8 (second series), stronger effect = lower value 0.978 | locus YEL061C, strain CIN8, stronger effect = lower value 0.982 | locus YER015W, strain faa2, stronger effect = lower value 0.995 | locus YER016W, strain bim1, stronger effect = lower value 1 | locus YER110C, stronger effect = lower value 0.977 | locus YER111C, strain swi4, stronger effect = lower value 0.967 | locus YER155C, strain BEM2 (second series), stronger effect = lower value 0.991 | locus YER155C, strain BEM2, stronger effect = lower value 0.979 | locus YER167W, strain BCK2, stronger effect = lower value 0.982 | locus YFR010W, strain ubp6, stronger effect = lower value 0.985 | locus YGL078C, strain dbp3, stronger effect = lower value 0.986 | locus YGL086W, strain mad1, stronger effect = lower value 0.983 | locus YGL167C, strain pmr1, stronger effect = lower value 0.987 | locus YGL173C, strain kem1, stronger effect = lower value 0.994 | locus YGL227W, strain vid30, stronger effect = lower value 0.995 | locus YGL240W, strain doc1, stronger effect = lower value 1.02 | locus YGL248W, strain PDE1, stronger effect = lower value 0.972 | locus YGL253W, strain hxk2, stronger effect = lower value 0.982 | locus YGR078C, strain PAC10, stronger effect = lower value 0.986 | locus YGR135W, strain pre9, stronger effect = lower value 0.962 | locus YGR229C, strain SMI1, stronger effect = lower value 0.974 | locus YGR252W, strain gcn5, stronger effect = lower value 1.02 | locus YHR013C, strain ard1, stronger effect = lower value 0.932 | locus YHR027C, strain rpn1, stronger effect = lower value 0.983 | locus YHR030C, strain SLT2, stronger effect = lower value 0.989 and 1.02 | locus YHR079C, strain IRE1 (second series), stronger effect = lower value 0.982 | locus YHR079C, strain IRE1, stronger effect = lower value 1.03 | locus YHR094C, strain hxt1, stronger effect = lower value 0.971 | locus YHR129C, strain ARP1, stronger effect = lower value 0.998 | locus YHR142W, strain chs7, stronger effect = lower value 0.941 | locus YHR200W, strain rpn10, stronger effect = lower value 0.97 | locus YIL066C, strain RNR3, stronger effect = lower value 0.983 | locus YIL073C, strain SPO22, stronger effect = lower value 0.963 | locus YIL125W, strain kgd1, stronger effect = lower value 0.979 | locus YIR030C, strain dcg1, stronger effect = lower value 0.981 | locus YJL092W, strain hpr5, stronger effect = lower value 0.979 | locus YJL095W, strain BCK1 (second series), stronger effect = lower value 0.984 | locus YJL095W, strain BCK1, stronger effect = lower value 1 and 1.02 | locus YJL115W, strain asf1, stronger effect = lower value 0.981 | locus YJL129C, strain trk1, stronger effect = lower value 0.969 | locus YJL134W, strain LCB3, stronger effect = lower value 0.981 | locus YJL154C, strain vps35, stronger effect = lower value 0.978 | locus YJL164C, strain tpk1, stronger effect = lower value 0.949 | locus YJL166W, strain qcr8, stronger effect = lower value 0.952 | locus YJL168C, strain set2, stronger effect = lower value 0.981 | locus YJL187C, strain SWE1 (second series), stronger effect = lower value 0.98 | locus YJL187C, strain SWE1, stronger effect = lower value 0.984 | locus YJR043C, strain POL32, stronger effect = lower value 0.989 | locus YJR066W, strain TOR1, stronger effect = lower value 0.959
